About 890 (0.31%) of roughly 290,000 compounds were called active. Rule as the data show it: active = inhibition mostly above about 52% (no sharp cut-off); inactive = mostly below about 76%. The entries come from a sample that favours actives as a whole.
Test: cell-free HIV fusion peptide-binding blockers – biochemical, uHTS, fluorescence dequenching, primary screen (AID 1986)
Details: 30 min, stronger effect = higher value
[1] = measured here: repeat confirmation average inhibition, at 18.6 µM

Structure (SMILES)	inhibition (at 20 µM)	inhibition [1] [%]
Cc1cc(C)c(N=Cc2c(O)n(-c3nccs3)c(=O)c3ccccc23)c(C)c1	0.6% (inactive)	
Cc1ccccc1CSc1n[nH]c(NS(=O)(=O)c2ccccc2)n1	-0.6% (inactive)	
NC(=O)NCc1cccc(Cl)c1	2.5% (inactive)	
Cc1cc(/C=C2/C(=N)N3C(=NC2=O)SN=C3S(C)(=O)=O)c(C)n1-c1ccccc1F	60.2% (active)	
CC1=NOC(=O)/C1=C/c1ccc(N(C)C)cc1	-2.2% (inactive)	
C=CCN1C(=O)/C(=C\C=C2\N(C)c3ccccc3C2(C)C)SC1=S	54.6% (active)	
CCOC(=O)c1c(C)[nH]c(C(=O)N/N=C/c2ccc(Br)cc2)c1C	-1.7% (inactive)	
O=C(CNC(=O)c1ccccc1F)NC1CC1	-0.1% (inactive)	
Cc1cc(C)c2c(c1)NC(c1cc3c(cc1Br)OCO3)C1CC=CC21 (stereo not given)	7.4% (inactive)	
Cc1ccc(NC(=O)CN2C(=O)S/C(=C\c3ccc(-c4cccc(C(=O)O)c4C)o3)C2=O)cc1	63.2% (active)	
CCOC(=O)/C(=C\C=C1/Sc2ccccc2N1CC)C(C)=O	150% (inactive)	
Cc1ccc(S(=O)(=O)N(CC(=O)Nc2ccccc2C(=O)O)c2ccccc2C)cc1	9.7% (inactive)	
CC1=CSC2=NC(=O)/C(=C\c3cccn3-c3ccc([N+](=O)[O-])cc3)C(=N)N12	0.3% (inactive)	
C/C(O)=C/c1nc2ccccc2[nH]c1=O	0.1% (inactive)	
COc1ccc(CC(=O)N/N=C/c2ccc(-c3cccc(C(=O)O)c3)o2)cc1OC	28.8% (inactive)	
Cc1ccccc1-n1ncc2c1CC(C)(C)CC2NC(=O)CCCN1CCCC1=O (stereo not given)	0.2% (inactive)	
CCOC(=O)COc1ccc(/C=C2/SC(=Nc3ccccc3)N(Cc3cccnc3)C2=O)cc1OC	-2.8% (inactive)	
CCN(CC)c1nc2c3c(nc4c(c3c1C#N)CC(=O)N4c1ccc(Cl)cc1)NC(C)=N2	16.3% (inactive)	
COc1cc(/C=C2/C(=O)NN(c3cccc(Cl)c3)C2=O)cc(OC)c1O	104% (active)	80.5
O=C(NCc1ccc(OC(F)(F)F)cc1)C1CC(c2cccc(F)c2)=NO1 (stereo not given)	0.2% (inactive)	
CCOc1ccc(C(C)NC(=O)c2cccnc2OCC)cc1OCC (stereo not given)	-0.2% (inactive)	
CC(C)(C)c1ccc(C(=O)Nc2sc3c(c2C(=O)O)CCC3)cc1	50.9% (active)	
O=C(O)Cc1cc(I)c(Oc2ccc(O)c(I)c2)c(I)c1	68.9% (inactive)	33.9

Structure (SMILES)	inhibition (at 20 µM)	inhibition [1] [%]
COc1ccc(/C=C2\SC(=N)N(c3nccs3)C2=O)cc1OC	13.9% (inactive)	
Cc1ccc(C2C(C#N)=C(N)SC(N)=C2C#N)c(C)c1	-3.6% (inactive)	
Cc1ccc(-n2c(=O)c3ccc(C(=O)NCc4ccco4)cc3n(Cc3ccccc3C#N)c2=O)cc1	-1.1% (inactive)	
Cc1ccccc1NC(=O)CN1C(=O)S/C(=C\c2ccc(-c3cc(C(=O)O)ccc3C)o2)C1=O	69.3% (inactive)	19.9
O=C(C[n+]1cccc2ccccc21)c1ccccc1	11.8% (inactive)	
CCC(C)NC(=O)CN1C(=O)NC2NC(=O)NC21 (stereo not given)	0.8% (inactive)	
Cn1cccc1/C=C1\SC(=S)N(NC(=O)c2ccccc2Cl)C1=O	22.1% (inactive)	
Cc1cc(-c2ccccc2)n2ncnc2n1	0.4% (inactive)	
CCN(CC)C(=O)CC(c1ccc(F)cc1)c1ccc(OC)cc1 (stereo not given)	2% (inactive)	
CCOC(=O)c1sc(NC(=O)c2cc3n(n2)C(C(F)(F)F)CC(c2ccccc2)N3)c(C(=O)OCC)c1C (stereo not given)	0.6% (inactive)	
COc1ccc(/C=C/C(=O)NC(=S)Nc2cc3oc4ccccc4c3cc2OC)cc1	1.6% (inactive)	
COc1ccc(N=Nc2n(C)c3ccccc3[n+]2C)cc1	79.3% (active)	
COc1ccc(/C=C2\SC(c3ccc(C)cc3)=NC2=O)cc1OC	97.6% (active)	176
COc1ccc(CNc2nc3nc(-c4ccccc4)cc(=O)n3[nH]2)cc1OC	0.4% (inactive)	
O=C(O)c1ccc(-n2c(/C=C/c3cccc([N+](=O)[O-])c3)nc3ccccc3c2=O)cc1	1.4% (inactive)	
CCOC(=O)c1c(S(=O)(=O)Nc2ccccn2)c(C)n(C)c1C	2.8% (inactive)	
O=C(CCN1C(=O)/C(=C/c2ccco2)SC1=S)Nc1ccc(O)cc1C(=O)O	52.5% (inactive)	30.6
Cc1nc2c(C(=O)NCCc3ccccc3)c[nH]n2c(=O)c1Cl	5.3% (inactive)	
Cc1ccc(N2C(=O)[C@@H]3C(C(=O)CN4C(=O)c5ccccc5C4=O)=NN[C@@H]3C2=O)c(C)c1	-2.5% (inactive)	
CC1=NN(c2ccc(C)cc2)C(=O)/C1=C/c1ccc(-c2cc([N+](=O)[O-])ccc2O)o1	45.2% (inactive)	
CCOC(=O)c1c(-c2ccc(OC)cc2)csc1/N=C/C1C(=O)CCCC1=O	52.3% (inactive)	2.2
COc1ccc(CNC(=O)/C=C/c2ccc(S(=O)(=O)NCc3ccco3)cc2)cc1OC	0.9% (inactive)	
CCOc1cc(/C=C2\C(=N)N3N=C(N4CCCCC4)SC3=NC2=O)ccc1OC(=O)c1ccco1	20.5% (inactive)	

Structure (SMILES)	inhibition (at 20 µM)	inhibition [1] [%]
CCCNC(=O)Cn1c(=O)/c(=C\c2ccc(-c3cccc([N+](=O)[O-])c3)o2)s/c1=C\C(=O)C(C)(C)C	23.1% (inactive)	
Cc1ccc(CNc2ccc3c(c2)OCO3)c(C)c1	52.3% (active)	
COc1ccc(Cl)cc1N1C(=O)CN(Cc2cc(OC)c(OC)c(OC)c2)C1=S	1% (inactive)	
Oc1ccc2ccccc2c1C=Nc1ccccc1Br	0.3% (inactive)	
COc1ccc2c(CC(=O)Nc3ncc(C)s3)coc2c1	1.1% (inactive)	
CC(NC(=O)c1ccc2c(c1)OCO2)c1ccccc1 (stereo not given)	0.3% (inactive)	
CCOc1cc(/C=N/NC(N)=O)ccc1OCC(=O)Nc1ccc(C)c(C)c1	-2% (inactive)	
Cn1cc(/C=C2\SC(=S)N(NC(=O)c3ccccc3)C2=O)c2ccccc21	122% (inactive)	17.7
CCCOc1cc(C)c(S(=O)(=O)n2ccc(C)n2)cc1C	1% (inactive)	
O=C1/C(=C\c2ccco2)SC(=S)N1c1ccc(O)cc1	57.7% (inactive)	-2
Cc1c(Cc2ccccc2)sc(NC(=O)/C=C/c2cccc3ccccc23)c1C(N)=O	3.6% (inactive)	
O=C1S/C(=C\C=C\c2ccco2)C(=O)N1c1ccc(O)cc1	78.1% (active)	
CC(=O)c1ccc2c(c1)C1C=CCC1C(C(=O)O)N2 (stereo not given)	58.7% (inactive)	17.4
O=C(CN(c1ccc(F)cc1)S(=O)(=O)c1ccc2c(c1)OCCO2)NCC1CCCO1 (stereo not given)	1.4% (inactive)	
CCOC(=O)c1cc(-c2ccc(/C=C3/C(=O)NC(=O)C(C#N)=C3C)o2)ccc1Cl	65.1% (active)	
CN(C)CCNc1oc(-c2ccccc2F)nc1C#N	0.5% (inactive)	
Cc1c2ccccc2nc2c(F)c(NCCO)c(F)c(F)c12	23.4% (inactive)	
CC(/C=C1\SC(=S)N(CCCC(=O)Nc2ccc(C(=O)O)c(O)c2)C1=O)=C\c1ccccc1	56.9% (active)	
O=C1NC(=Nc2ccccc2Cl)S/C1=C\c1cc([N+](=O)[O-])ccc1O	89.1% (active)	124
O=C(c1ccccc1)N1N=C(c2ccccc2)CC1c1ccccc1 (stereo not given)	1.1% (inactive)	
CC(C(=O)Nc1ccc(C(=O)O)c(O)c1)N1C(=O)/C(=C\c2ccco2)SC1=S (stereo not given)	78.3% (active)	
CN1/C(=C\C=C2/SC(=S)N(CC(=O)O)C2=O)C(C)(C)c2ccccc21	148% (inactive)	
CCOc1ccc(Br)cc1S(=O)(=O)N1CCC(C(N)=O)CC1	-0.7% (inactive)	

Structure (SMILES)	inhibition (at 20 µM)	inhibition [1] [%]
Nc1ccc(Cc2ccc(N)c(O)c2)cc1O	52.4% (active)	
Cc1cccc(CN2CCN(c3nc4nonc4nc3NC3CC3)CC2)c1	6.4% (inactive)	
CCc1ccc[n+](-c2[nH]c(=O)sc2/C=N/NC([S-])=Nc2ccccc2)c1	57% (active)	
O=C(O)CCc1cc(I)c(Oc2ccc(O)c(I)c2)c(I)c1	75.1% (active)	
O=C(O)Cn1c2ccccc2c2ccccc21	-1% (inactive)	
CC(C)(C)c1ccc(OC(=O)N2CCOCC2)cc1	1.1% (inactive)	
C=CCOC(=O)c1cc(-c2ccc(/C=C3\C(=O)NC(=O)C(C#N)=C3C)o2)ccc1Cl	-2.1% (inactive)	
Cc1ccccc1NC(=O)CN1C(=O)S/C(=C\c2ccc(-c3cccc(C(=O)O)c3C)o2)C1=O	32% (inactive)	
O=C1CC(NNC(=O)c2ccccc2)C(=O)N1 (stereo not given)	-0.3% (inactive)	
COc1cc(/C=C2\C(=O)NN(c3ccccc3)C2=O)cc([N+](=O)[O-])c1O	32.8% (inactive)	
NC(=O)N/N=C/c1c(Sc2nnnn2-c2ccccc2)nc2ccccn2c1=O	0% (inactive)	
Cc1ccc(S(=O)(=O)Nc2nc(-c3ccc(F)cc3)cs2)cc1	20% (inactive)	
CC(=O)Nc1sc(N/N=C/c2ccccc2)nc1-c1ccc(C)cc1	0.1% (inactive)	
COC(=O)c1ccc(CSc2nc3ccccc3[nH]2)o1	1.5% (inactive)	
O=C(O)CC(c1cccc(C(F)(F)F)c1)N1CCS(=O)(=O)CC1 (stereo not given)	0.6% (inactive)	
O=[N+]([O-])c1cccc(-c2noc(-c3ccco3)n2)c1	-2.4% (inactive)	
COc1cc(CO)cc(Br)c1OCC(=O)O	0% (inactive)	
COc1cc(NC(=O)C2CC(c3c(F)cccc3Cl)=NO2)cc(OC)c1OC (stereo not given)	0% (inactive)	
O=C1S/C(=C\c2ccccc2)C(=O)N1CC(O)Cn1c2ccccc2c2ccccc21 (stereo not given)	0.2% (inactive)	
COc1ccccc1CNC(=O)C1CC(c2ccccc2C(F)(F)F)=NO1 (stereo not given)	0.6% (inactive)	
CCOC(=O)CC1C(=O)NCCN1c1nc2ccc(C)cn2c(=O)c1/C=C1\SC(=S)N(C(C)CC)C1=O (stereo not given)	148% (inactive)	

Source: PubChem BioAssay AID1986 (Sanford-Burnham Center for Chemical Genomics, 2009)
